From PubChem BioAssay
An excerpt weighted towards active compounds, which were near 12% of everything screened.
BAZ2B block = blocks human BAZ2B; Q9UIF8; AlphaScreen BAZ2B-H3K14Ac peptide displacement; Potency, µM (series often up to 114 µM), for the others: at the top dose activity change, negative = inhibition, hits mostly inhibitors; actives 4.4% (n = 360,000); further: potency means the concentration at half of the fitted maximal effect; on the % scale 0 is the no-effect control and ±100 the full control effect; nearly all actives have a fitted effect of over 60% in size
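In this displacement format the biotinylated H3(5-23) peptide acetylated at Lys14 serves as ligand at 50 nM, with BAZ2B at 50 nM in PBS pH 7.4 containing 0.01% Tween-20. Donor and acceptor beads are 10 ug/mL final.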
G9a inh = inhibitors of human histone lysine methyltransferase G9a | Q96KQ7 | G9a H3K9 monomethylation, AlphaScreen, 2 h | Potency, µM (highest dose often 102 µM), for the others: top-dose activity, negative = inhibition, most hits filed as inhibitors | actives 8.8% (n = 350,000); further: potency means the concentration at half of the fitted maximal effect; on the % scale 0 is the no-effect control and ±100 the full control effect; nearly all actives have a fitted effect of over 75% in size
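Quantitative HTS format: methyltransferase activity on a biotin-tagged H3K9 peptide is measured by AlphaScreen, using a rabbit anti-monomethyl-H3K9 antibody with streptavidin donor and anti-IgG acceptor beads. Final levels are 20 nM enzyme, 500 nM peptide, 20 uM SAM; 2 h RT.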
HP1b binding inh = HP1-beta chromodomain-methylated histone interaction inhibition | Potency, µM (highest dose often 114 µM), for the others: at the top dose activity change, negative = inhibition, hits mostly inhibitors | AlphaScreen HP1-beta / biotin-H3K9me3 peptide binding | AID 540317 | P83916 | actives 0.56% (n = 390,000); further: potency means the concentration at half of the fitted maximal effect; nearly all actives have a fitted effect of over 70% in size
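Compound inhibition of the preformed complex between 50 nM HP1-beta and 50 nM biotinylated H3K9me3 peptide was read by AlphaScreen. Buffer was PBS pH 7.4 with 0.01% Tween-20. Incubations ran 30 min at room temperature, with 10 ug/mL donor/acceptor beads.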
JMJD2A Tudor = blocks the human JMJD2A Tudor domain; O75164; AlphaScreen JMJD2A-Tudor / H3K4me3 peptide binding; Potency, µM (top dose mostly 114 µM), for inactives: at the top dose activity change, negative = inhibition, usual class: inhibitors; actives 4.4% (n = 390,000); AID 504339; further: potency means the concentration at half of the fitted maximal effect; on the % scale 0 is the no-effect control and ±100 the full control effect; nearly all actives have a fitted effect of over 50% in size
PLK1 PBD inh = inhibitors of human PLK1 polo-box domain binding. AID 720504. P53350. Plk1 PBD binding of FITC phosphopeptide, fluorescence polarization. actives 2.8% (n = 360,000). Potency, µM, without a hit: max response, negative = inhibition, actives largely listed as inhibitors; further: potency means the concentration at half of the fitted maximal effect; series mostly up to about 57 µM; on the % scale 0 is the no-effect control and ±100 the full control effect; nearly all actives have a fitted effect of over 65% in size
PI5P4K alpha inh = PI5P4K alpha (human) kinase inhibition. actives 1.2% (n = 330,000). P48426. max response, %. PI5P4Kalpha enzyme, ADP-Glo luminescence, 60 min; active compounds read low. AID 652105; active means max response of -50% or lower; inconclusive means between -30% and -50%; inactive means -30% or higher; further: value at the top dose of about 77 µM; on the % scale 0 is the no-effect control and ±100 the full control effect
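Quantitative HTS of the MLSMR library against PI5P4Kalpha with substrate. ATP added last at 5 microM final; room temperature, 60 minutes. Remaining ATP depleted, ADP converted and read as luminescence.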
* = called active by the depositor; ? = inconclusive; · = no result shown; [ ] = remark or other dose. Unless noted, the call rests on the fitted dose curve; in most records, active means well fitted curve in the direction sought with a large enough effect; inconclusive means small, poorly fitted or top-dose-only effect, or another doubt; inactive means no such curve, though single readings can be large; an effect the other way counts as inactive or inconclusive.

SMILES	BAZ2B block	G9a inh	HP1b binding inh	JMJD2A Tudor	PLK1 PBD inh	PI5P4K alpha inh
NNC(=S)NCc1cccnc1	-0.5%	1.41µM*	9.7%	?	4.9%	11.7
Cc1ccc(Nc2ccc(N3CCN(C(=O)c4ccc([N+](=O)[O-])cc4Cl)CC3)nn2)cc1	?	-33.5%[59 µM]	2.0%	?	·	·
NC(=O)COc1ccc(-c2noc(COc3ccc(Cl)cc3)n2)cc1	10.2%[57.1 µM]	-3.6%[59 µM]	44.4%	-5.2%	·	·
N#CCCn1c(=O)cnc2cnc(Oc3cccc(Cl)c3)nc21	·	0.8%[0.501 µM]	·	·	·	·
CCCS(=O)(=O)Nc1c(C(=O)OC)[nH]c2ccccc12	1.1%	50.1µM*	23.8%	0.0%	-5.8%	-3.4
CCCC(NC(=O)Cc1c(C)c2c(cc(C)c3c(C)coc32)oc1=O)C(=O)O (stereo unspecified)	-1.3%	3.9%	48.5%	-16.4%	-8.9%	1.8
CC(C)c1ccc(C2=NC(c3ccncc3)=Nc3ccc(F)cc3N2)cc1	?	-34.2%[59 µM]	-2.6%	?	·	·
CC1=CC(c2ccc(Cl)cc2)n2nc(NC(=O)CCCC(=O)O)nc2N1 (stereo unspecified)	?	50.1µM*	-3.0%	25.1µM*	-15.4%	5.3
CC1Cc2ccccc2N1C(=O)CSc1nnc(-c2ccccc2Cl)o1 (stereo unspecified)	3.0%	7.2%[59 µM]	55.6%	1.0%	·	·
Nc1nc2ccc([N+](=O)[O-])cc2[nH]1	-7.9%	16.4%	29.3%	-2.8%	-4.1%	-13.3
COc1ccc2nc3cc(Cl)ccc3c(C#N)c2c1	-14.0%	50.1µM*	-7.3%	-13.8%	-19.3%	4.0
Cc1cccnc1NC(=S)NCCc1ccccc1	35.5µM*	0.708µM*	?	20µM*	-17.0%	-19.5
C/C(=N\NC(=O)c1ccc(OC2OCCOC2Oc2ccc(C(=O)N/N=C(\C)c3ccncc3)cc2)cc1)c1ccncc1 (stereo unspecified)	-16.2%	12.6µM*	-24.4%	-32.7%	2.9%	-0.5
CCCCCOC(=O)CSc1nc2sc3c(c2c(=O)n1-c1ccccc1)CC(C)(CC)OC3 (stereo unspecified)	-0.6%	-0.3%[59 µM]	5.0%	-17.6%	·	·
CC(C(=O)Nc1ccc2c(c1)OCO2)N(C)CC(=O)Nc1ccccc1Cl (stereo unspecified)	·	·	35.6%	-8.4%	-1.1%	2.4
Cc1ccc(Cl)cc1NC(=O)CSc1nc2c(c(=O)[nH]1)CN(Cc1ccccc1)CC2	-3.7%	-42.3%[59 µM]	40.4%	-1.0%	·	·
OC(C1=CC(=Cc2ccncc2)c2ccccc21)c1ccncc1 (stereo unspecified)	·	·	8.5%[57 µM]	-13.8%	-25.0%	1.9
Cn1c(=O)c2c(-c3ccccc3F)c3c(nc2n(C)c1=O)-c1ccccc1C3O (stereo unspecified)	-3.5%	10µM*	8.8%	-11.2%	-12.6%	-3.0
Cc1[nH]c2ccccc2c1CC#N	-10.2%	-7.1%[59 µM]	29.0%	-11.7%	-4.9%	8.9
O=C(NNC(=S)Nc1ccccc1)c1cccnc1	-22.9%	56.2µM*	37.5%	-11.9%	-6.4%	5.9
C[C@@H]1C[C@H]2[C@H]3C[C@@H](F)C4=CC(=O)C=C[C@]4(C)[C@@]3(Cl)[C@@H](O)C[C@@]2(C)[C@@H]1C(=O)COC(=O)C(C)(C)C	·	1.0%[12.7 µM]	·	·	·	·
Cc1ccccc1OCC(=O)Nc1ccccc1C(=O)N1CCCCC1	-1.8%	?	31.5%	-0.7%	5.2%	7.7
Cc1ccc(C)c(OCCC(=O)OCC(=O)Nc2ccc(N3CCOCC3)cc2)c1	-11.8%	?	29.5%	-4.8%	2.8%	0.5
O=c1c2ccccc2sn1-c1ccccc1F	·	·	·	·	2.99µM*	-106.5*
CCOc1ccc(C2=Nn3c(nnc3-c3ccccn3)SC2)cc1	20µM*	?	46.1%	35.5µM*	-2.8%	-4.8
SMILES	BAZ2B block	G9a inh	HP1b binding inh	JMJD2A Tudor	PLK1 PBD inh	PI5P4K alpha inh
CC(C)(C)c1ccc(NS(=O)(=O)c2ccc(N)cc2)cc1	-12.0%	?	19.9%	-23.5%	-8.5%	0.9
COc1ccc(S(=O)(=O)N2CCCCC2)cc1NC(=O)c1ccc([N+](=O)[O-])o1	-5.6%	1.3%	32.9%	-5.5%	-10.0%	-3.3
Cc1ccc(-n2c(=S)[nH]c3c(oc4ccccc43)c2=O)cc1C	10.7%	79.4µM*	12.4%	-0.3%	-19.2%	-17.1
CN(C)c1ccc(C(C(=O)NCc2ccccc2)N(Cc2cccnc2)C(=O)c2snc(C(N)=O)c2N)cc1 (stereo unspecified)	?	50.1µM*	4.7%	?	-0.1%	1.8
O=c1oc2cc([N+](=O)[O-])ccc2nc1/C=C(O)/C=C/c1ccccc1	50.1µM*	35.5µM*	·	·	·	·
Cc1c(C)n(CCN(C)C)c2ccc(C(=O)OCCN(C)C)cc12	-26.2%	14.1µM*	9.1%	-7.4%	1.6%	-1.5
O=c1c(Cl)c(Cl)cnn1Cc1nnc(-c2ccc(Cl)cc2)o1	·	?	35.4%	-12.6%	?	-57.8*
O=C(NC(=S)NNC(=O)c1ccco1)c1ccccc1	4.3%	25.1µM*	18.6%	-28.8%	-27.3%	-18.0
CCN(CC)c1cc(C)c2cc(NC(=O)/C=C/c3ccccc3Cl)ccc2n1	-24.1%	?	0.5%	-28.7%	·	·
CC(=O)OCCCNc1cc(Sc2ccc(Cl)cc2)c2nonc2c1[N+](=O)[O-]	-19.4%	?	4.7%	-19.3%	1.19µM*	10.0
CN(C)c1ccc(-c2nn3c(-c4cc(-c5ccccc5)n[nH]4)nnc3s2)cc1	·	·	29.2%[57 µM]	-6.9%[57.1 µM]	·	·
CCCOc1ccc(/C=C/c2[nH]c(=O)[nH]c(=O)c2[N+](=O)[O-])cc1OCC	-1.1%	-0.9%[12.7 µM]	3.1%	?	-1.1%	-20.5
CCCCc1cc(=O)oc2cc(C)cc(OCC(=O)NC(Cc3ccc(Cl)cc3)C(=O)O)c12 (stereo unspecified)	-34.0%	15.6%	31.8%	-2.7%	-6.5%	-6.2
O=C(Nc1nnc(-c2cccs2)s1)C1CC1	-4.0%	22.4µM*	15.7%	-14.3%	-19.2%	?
COc1ccc(NC(=O)C(NC(=O)/C=C\c2ccc3c(c2)OCO3)c2ccccc2)cc1 (stereo unspecified)	5.0%	-29.4%[59 µM]	30.0%	-7.8%	·	·
COc1ccc(C(C)=O)cc1COC(=O)CCNS(=O)(=O)c1ccc(C)cc1	8.4%	50.1µM*	-0.7%	-9.5%	?	-1.5
C=CCn1c(SCC(=O)NC2CC2)nc2sc(CC)cc2c1=O	-8.1%	3.2%	16.7%	?	26.7µM*	-18.6
Cc1cc(N2Cc3ccccc3C2)ccc1C=O	-20.8%	50.1µM*	-6.9%	-17.3%	-8.9%	-29.6
